Experimental data: ChEMBL document CHEMBL3988442, “University of Dundee, Small-Polar-MMV Screening Library” (2021)
The campaign covered roughly 69,000 compounds. About 1,000 (1.4%) showed an effect of 50% or more. The list comes from a sample in which strong results are over-represented; it also holds similar structures and randomly drawn compounds.

System: Leishmania donovani
Assay: Leishmania intramacrophage assay
Assay type: functional, organism-based
Design: scale not given: in the data most compounds retested in dose-response had high values

COc1c(CNCc2cccc(C(=O)N(C)C)c2)c(C)nn1C
Percent Effect (30 µM): 37.17%

COc1c(CNCc2ccc(C(=O)N(C)C)cc2)c(C)nn1C.Cl
Percent Effect (30 µM, 30.03 µM): 56.22%

O=C(CN1CCCC(c2ccc(C(=O)O)cc2)C1)NC1CC1 (configuration not stated)
Percent Effect (30 µM, 30.03 µM): 23.13%

Cc1ccc2cc(C(=O)N3CCCC3Cn3cccn3)[nH]c2c1 (configuration not stated)
Percent Effect (30.3 µM, […]): 22.94%

Cc1cnn(CCNCc2ccc(OCc3cccnc3)cc2)c1
Percent Effect (30 µM): 27.42%

CN(C)C(=O)N1CCOCC2(CCN(c3ccccn3)C2)C1.O=C(O)C(F)(F)F (configuration not stated)
Percent Effect (30 µM, 30.03 µM): 18.14%

O=S1(=O)c2ccccc2C(O)CN1CCO (configuration not stated)
Percent Effect (30.3 µM, […]): 5.205%

CCN(CC)c1ccc2ccc(C(=O)N3CCCCO3)cn12.O=C(O)C(F)(F)F
Percent Effect (30.3 µM, […]): 27.79%

CCN(CC)c1ccc2ccc(C(=O)O)cn12
Percent Effect (30.3 µM, […]): 18.9%

Cc1nc(-c2ccc(S(=O)(=O)N3CCOCC3)cc2)co1
Percent Effect (30.3 µM, […]): 23.37%

Cc1nn(C)cc1CN1C[C@@H]2CC[C@H](C1)N(Cc1c(C)noc1C)C2=O
Percent Effect (30.3 µM, […]): 16.01%

CCCN1CCC(c2nc3ccc(-c4cccc(F)c4)cn3n2)CC1.O=C(O)C(F)(F)F
Percent Effect (30.3 µM, […]): 49.02%

CCCN1CCC(c2nc3ccc(-c4ccccc4)cn3n2)CC1.O=C(O)C(F)(F)F
Percent Effect (30.3 µM, […]): 22.28%

CN1CCC(c2nc3ccc(-c4cccc(F)c4)cn3n2)CC1.O=C(O)C(F)(F)F
Percent Effect (30.3 µM, […]): 56.26%

CCN1CCC(c2nc3ccc(NC4CCC4)cn3n2)CC1.O=C(O)C(F)(F)F
Percent Effect (30.3 µM, […]): 53.52%

CCCN1CCC(c2nc3ccc(-c4cccc(OC)c4)cn3n2)CC1.O=C(O)C(F)(F)F
Percent Effect (30.3 µM, […]): 66.14%

CCCN1CCC(c2nc3ccc(-c4ccncc4)cn3n2)CC1.O=C(O)C(F)(F)F.O=C(O)C(F)(F)F
Percent Effect (30.3 µM, […]): 22.97%

CCN1CCC(c2nc3ccc(NC(C)C)cn3n2)CC1.O=C(O)C(F)(F)F
Percent Effect (30 µM, 30.03 µM): 14.23%

CC(=O)N1CCC(c2nc3ccc(NC4CCC4)cn3n2)CC1.O=C(O)C(F)(F)F
Percent Effect (30.3 µM, […]): 40.49%

CN1CCC(c2nc3ccc(-c4ccccc4)cn3n2)CC1.O=C(O)C(F)(F)F
Percent Effect (30.3 µM, […]): 26.64%

Cc1cnn(CC2CN(CC(=O)N3CCc4ccccc43)CCO2)c1 (configuration not stated)
Percent Effect (30 µM, 30.03 µM): 26.31%

CCCN(C(=O)c1cnns1)C1CCCN(Cc2ccccc2)C1 (configuration not stated)
Percent Effect (30.3 µM, […]): 15.37%

CCn1c(C)cc(C(=O)NCc2cccc(S(=O)(=O)NC)c2)c1C
Percent Effect (30.3 µM, […]): -2.214%

C[C@@H]1CN(CCC(=O)N(C)Cc2ccccc2)CC[C@@]1(O)C1CCC1
Percent Effect (30.3 µM, […]): -42.91%

C[C@@H]1CN(CCC(=O)N(C)Cc2ccccc2)C[C@@]1(O)C1CCC1
Percent Effect (30.3 µM, […]): 54.72%

CN(Cc1ccccc1)C(=O)CCN1CCC2(CC1)[C@H](O)C[C@@H]2O
Percent Effect (30.3 µM, […]): 16.81%

CC(C)Nc1cccc(CC2CCN(C)C2)n1.O=CO (configuration not stated)
Percent Effect (30.3 µM, […]): 8.612%

Cc1noc(C)c1CC(=O)NCC(C(C)C)N1CCOCC1 (configuration not stated)
Percent Effect (30.3 µM, […]): 13.16%

CS(=O)(=O)N1C[C@@H]2CC[C@H](C1)N(C(=O)CCc1ccsc1)C2
Percent Effect (30.3 µM, […]): 42.41%

CC(C)C1SCC(=O)Nc2c1cnn2-c1ccc(Cl)cc1 (configuration not stated)
Percent Effect (30.3 µM, […]): 63.84%

CC(C)C1SCC(=O)Nc2c1cnn2-c1ccc(F)cc1 (configuration not stated)
Percent Effect (30.3 µM, […]): -10.63%

COc1ccc(-n2ncc3c2NC(=O)CSC3C(C)C)cc1 (configuration not stated)
Percent Effect (30.3 µM, […]): 23.81%

Cc1cc(C)c(CNC(=O)N2CCCN(C(=O)C(C)C)CC2)c(C)c1
Percent Effect (30.3 µM, […]): -55.36%

COc1cc(NC2CCS(=O)(=O)C2)ncn1 (configuration not stated)
Percent Effect (30.3 µM, […]): -35.33%

CC(C)(C)NC(=O)c1cccc(CN2CCS(=O)(=O)CC2)c1
Percent Effect (30.3 µM, […]): 61.43%

O=C(NCC1CCC1)c1cccc(CN2CCS(=O)(=O)CC2)c1
Percent Effect (30.3 µM, […]): 14.97%

Cc1nn(C)c(C)c1NC(=O)c1cccc(CN2CCS(=O)(=O)CC2)c1
Percent Effect (30.3 µM, […]): 17.24%

CN1CCO[C@@H]2CN(S(=O)(=O)c3ccccc3)C[C@@H]2C1.O=C(O)C(F)(F)F
Percent Effect (30.3 µM, […]): 29.49%

OCC1CCCN1c1cc(NCCc2ccsc2)ncn1 (configuration not stated)
Percent Effect (30.3 µM, […]): -26.43%

OCC1CCCN1c1cc(NCCNc2ccccn2)ncn1 (configuration not stated)
Percent Effect (30 µM, 30.03 µM): 16.04%

OCC1CCCN1c1cc(NCc2ccccn2)ncn1 (configuration not stated)
Percent Effect (30.3 µM, […]): 50.11%

OCC1CCCN1c1cc(NCCNc2cccnn2)ncn1 (configuration not stated)
Percent Effect (30.3 µM, […]): 20.93%

OCC1CCCN1c1cc(NCCc2nccs2)ncn1 (configuration not stated)
Percent Effect (30.3 µM, […]): 55.11%

OCC1CCCN1c1cc(NCCc2ccccn2)ncn1 (configuration not stated)
Percent Effect (30.3 µM, […]): 47.66%

NC(=O)[C@@H]1CCCN1C(=O)c1csc(-c2ccc(C(F)(F)F)cc2)n1
Percent Effect (30.3 µM, […]): 24.55%

CNC(=O)c1cc(OC)c(OC)cc1N(C)S(C)(=O)=O
Percent Effect (30.3 µM, […]): -11.85%

COc1ccc(CCCC(=O)NCc2c(C)noc2C)cc1F
Percent Effect (30.3 µM, […]): 0.2518%

Cc1cc(C)cc(C(=O)NCc2ncnn2C)c1
Percent Effect (30.3 µM, […]): -3.252%

COC(=O)CCNC(=O)c1nnn(-c2ccc(F)cc2)c1C1CC1
Percent Effect (30.3 µM, […]): 23.19%

COc1cccc(CNCc2ccc(F)c(Cl)c2)c1O
Percent Effect (30.3 µM, […]): 3.534%

COc1cccc(CNCc2ccccc2Cl)c1O
Percent Effect (30.3 µM, […]): 11.74%

COc1cccc(CNCc2ccc(F)cc2Cl)c1O
Percent Effect (30.3 µM, […]): 50.12%
